Experimental data: PubChem BioAssay AID743279 (National Center for Advancing Translational Sciences (NCATS), 2014)
“And” between values parts separate entries of the source, which are not always exact repeats. Equal entries are not always repeated. Screen size: about 360,000 compounds; about 17,000 (4.7%) were called active. Another 5% or so got no clear call; they are omitted. Rule as the data show it: active = activity change below about -50%; inconclusive = mostly about -30% to -49%; inactive = weaker than that. The entries come from a sample that favours actives as a whole.

Test: qHTS for Inhibitors of Inflammasome Signaling: IL-1-beta AlphaLISA Primary Screen
Details: THP-1 LPS/ATP IL-1B secretion, 16 h; at 57.5 µM, stronger effect = lower value
How it was run: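 Secreted IL-1B measured by AlphaLISA bead assay after 16 h compound exposure of THP-1 cells; compounds (final up to 57.5 uM) added 1 h before LPS (250 ng/mL) and ATP (1.25 mM) stimulation; lower signal means less secretion.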
% is scaled to controls: 0 for no effect and ±100 for the full control effect.

Row | SMILES | activity change
1 | COc1ccc(/C=C/C(=O)OCC(=O)N2CCN(S(=O)(=O)c3ccc(C)cc3C)CC2)cc1OC | 1.01% (inactive)
2 | O=S(=O)(NCc1ccco1)c1cnc(Cl)c(Cl)c1 | -67.1% (active)
3 | CCC(C)(C)n1nnnc1C(c1cccs1)N1CCN(c2nc3ccccc3s2)CC1 (stereo unspecified) | -62.8% (active)
4 | O=C(Nc1ccc(Cl)cc1)C1Cc2c(-c3ccc4c(c3)OCO4)ccnc2O1 (stereo unspecified) | -19.5% (inactive)
5 | COc1ccc(/C=C/C2=CC(C)(C)NC(=S)N2)c(OC)c1 | -87.3% (active)
6 | NC(=O)C1(Nc2ccc(-c3ccccc3)cc2)CCCC1 | 3.69% (inactive)
7 | O=C(CN1C(=O)NC2(CCc3ccccc32)C1=O)NC1CCCCC1 (stereo unspecified) | -10.5% (inactive)
8 | Cc1ccc(NC(=O)CN(C)Cc2ccc(F)cc2)c([N+](=O)[O-])c1 | -62.3% (active)
9 | N#CCSc1nc2ccc(N3CCOCC3)cc2c(=O)n1CCc1ccccc1 | -50.9% (active)
10 | NC(CSC12CC3CC(CC(C3)C1)C2)C(=O)O (stereo unspecified) | 23.7% (inactive)
11 | CC1CN/C(=C\C(=O)c2ccc(Br)cc2)C(=O)N1 (stereo unspecified) | -2.3% (inactive)
12 | CCOCCCNC(=O)C(NC(=O)Cc1c[nH]c2ccccc12)c1ccc(OC)cc1 (stereo unspecified) | 10.6% (inactive)
13 | O=C(Nc1ccc(N2CCOCC2)cc1)c1cccc2c(-c3ccc(F)c(F)c3)coc12 | -5% (inactive)
14 | S=C(NCC1COc2ccccc2O1)Nc1ccc(Br)cc1 (stereo unspecified) | 0% (inactive)
15 | Cc1ccc2cc(CN(c3ccc(C)c(C)c3)S(C)(=O)=O)c(=O)[nH]c2c1 | -25.8% (inactive)
16 | O=C(CCCN1CCc2[nH]c3ccc(F)cc3c2C1)c1ccc(F)cc1 | -79.8% (active)
17 | CCC(C)CN1C(=O)CN(S(C)(=O)=O)CC1(C)C(=O)Nc1ccc2c(c1)OCCO2 (stereo unspecified) | -19.9% (inactive)
18 | C=CCn1nc(C(=O)OCC)cc1-c1sc(NC(=O)c2ccccc2)nc1C | -29.6% (inactive)
19 | COc1cc(/C=N/O)cc(Br)c1OCc1cccc(Cl)c1 | -101% (active)

Row | SMILES | activity change
20 | Cc1ccccc1N1CCN(Cc2nc(Cc3ccccc3F)no2)CC1 | 15.1% (inactive)
21 | NC(=O)C1(N2CCCCC2)CCN(C2CC(=O)N(Cc3ccc(N4CCCC4=O)cc3)C2=O)CC1 (stereo unspecified) | -8.36% (inactive)
22 | C[C@@H]1CN([C@@H](C)CO)C(=O)CCCn2nncc2CO[C@H]1CN(C)C(=O)Nc1ccc(C(F)(F)F)cc1 | -7.03% (inactive)
23 | Cc1nc2ccccc2nc(C)c1=NOCc1ccc(Cl)cc1Cl | 0% (inactive)
24 | OC(COc1ccccc1)CN1CCN(c2cccc(Cl)c2)CC1 (stereo unspecified) | 14.3% (inactive)
25 | O=C(OCc1ccc(-c2ccccc2)cc1)c1cccc(O)c1 | -71.1% (active)
26 | Cc1cccc(CN2CCN(C3CN(Cc4cn(Cc5ccccc5F)nn4)S(=O)(=O)C3)CC2)c1 (stereo unspecified) | 4.26% (inactive)
27 | CCOc1ccc(S(=O)(=O)NCCC(=O)NCC2CCCO2)cc1 (stereo unspecified) | 32.7% (inactive)
28 | Cc1ccc(-c2csc(NC(=O)Cn3[nH]c(=O)c4ccccc4c3=O)n2)cc1 | 10.3% (inactive)
29 | CCN(CC)c1ccc(C(=O)N/N=C(\C)c2cccc(OC)c2)cc1 | 96.6% (inactive)
30 | CC(OC(=O)C1CC(=O)N(Cc2ccccc2)C1)C(=O)Nc1ccccc1[N+](=O)[O-] (stereo unspecified) | 16.6% (inactive)
31 | Cc1csc(=O)n1CCC(=O)OCC(=O)Nc1ccc(N2CCOCC2)cc1 | 0% (inactive)
32 | CC(=O)OCC(=O)C1(O)CCC2C3CC(C)C4=CC(=O)CCC4(C)C3C(O)CC21C (stereo unspecified) | -59.6% (active)
33 | COc1ccc(C(C)C)cc1-c1ccc2nncn2c1 | 15.9% (inactive)
34 | COc1cc(/C=N/N2CCN(c3ccccc3)CC2)ccc1OC(C)=O | -4.61% (inactive)
35 | CC(O)CN(Cc1ccc(Cl)cc1)CC(C)O (stereo unspecified) | -2.11% (inactive)
36 | O=C(CO/N=C/c1ccc(OC(F)F)cc1)NCc1ccc(F)cc1 | -66.2% (active)
37 | COc1ccc(C(=O)C(OP(=O)(OC)OC)c2ccccc2OC)cc1 (stereo unspecified) | 0% (inactive)
38 | O=C(Nc1cccc(S(=O)(=O)NC2=NCCC2)c1)C1CCCCC1 | 23.8% (inactive)

Row | SMILES | activity change
39 | Oc1c(CN2CCOCC2)ccc(CN2CCOCC2)c1O | 14.4% (inactive)
40 | O=C(N[C@H]1C/C=C\C(c2cccc(F)c2)N(Cc2ccccc2)C(=O)C1)OCC1c2ccccc2-c2ccccc21 (stereo partly specified) | -10% (inactive)
41 | COc1ccc(CCNCc2c(-c3ccccc3)n(C)c3ccccc23)cc1 | -97.2% (active)
42 | C[C@]12C=CC(=O)C=C1CC[C@@H]1[C@@H]2C(=O)C[C@@]2(C)[C@H]1CC[C@]2(O)C(=O)CO | -14.3% (inactive) and -7.83% (inactive)
43 | CC1(C(=O)NS(=O)(=O)c2cccs2)CCN1C(=O)Cc1ccc(-c2ccccc2)cc1 (stereo unspecified) | 5.64% (inactive)
44 | O=S(=O)(c1ccccc1)c1nc(-c2ccccc2)oc1NCCCN1CCOCC1 | inactive
45 | O=S(=O)(Cc1cc(Sc2ccccc2)nc(-c2ccccc2)n1)c1ccccc1 | 0% (inactive)
46 | CN(c1ccc(OCC(=O)NC2=NCCS2)cc1)S(=O)(=O)c1ccc(F)cc1 | 12% (inactive)
47 | CCN1C(=O)C(CC(=O)Nc2cc(C)ccc2C)SC1=Nc1ccc(S(N)(=O)=O)cc1 (stereo unspecified) | -5.39% (inactive)
48 | O=C(NCCc1ccccn1)c1cc(C(=O)C2CCCCC2)c[nH]1 | 3.93% (inactive)
49 | Cc1ccc(-c2csc(C(C#N)=C(O)CN3CCN(C(=O)c4ccco4)CC3)n2)cc1 | -7.72% (inactive)
50 | CCN(CC)CCNC(=O)Cn1cnc2sc(C)c(S(=O)(=O)N3CCOCC3)c2c1=O | 14.7% (inactive)
51 | Cc1cccc(N2CCN(C(=O)COCc3cc(-c4ccc5c(c4)OCO5)on3)CC2)c1C | -0.251% (inactive)
52 | Cc1cc(Br)ccc1NC(=O)c1sc2ncn(CC(=O)N3CCN(c4ccccn4)CC3)c(=O)c2c1C | 28.3% (inactive)
53 | CC(C)c1csc(CN2CCC(CO)(Cc3ccccc3)CC2)n1 | -21.7% (inactive)
54 | COc1ccc(C(CNC(=O)COc2ccccc2OC)N2CCCCC2)cc1 (stereo unspecified) | -6.28% (inactive)
55 | CC1CN(Cc2ccccc2)C(=S)NC1=O (stereo unspecified) | 5.57% (inactive)
56 | CC(C)CN1C(=O)CN(S(C)(=O)=O)CC1(C)C(=O)NCc1ccccc1 (stereo unspecified) | 37.5% (inactive)
